Sfp PPTase inh: inhibitors of Bacillus subtilis Sfp phosphopantetheinyl transferase; AID 1490; Q9F4F7; Biochemical Sfp PPTase activity, qHTS; 3.5% of 310,000 active; Potency, µM, for inactives: largest response in the series, negative = inhibition, most hits filed as inhibitors;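 further: the enzyme is Sfp with the accession as filed and its product quenches rhodamine fluorescence; 0% = enzyme reaction without inhibitor and -100% = no enzyme wells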
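Fluorescence-quenching assay: 15 nM Sfp-PPTase preincubated 15 min at room temperature with compound, then 5 uM rhodamine-CoA and 12.5 uM BHQ-2-labelled YbbR peptide added. Fluorescence (ex 525/em 598 nm) read at start and after 30 min; difference gives rate.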
GLS inh: blocks human kidney-isoform glutaminase activity. GLS enzymatic activity, qHTS titration. Potency, µM (highest dose often 45.5 µM), for the others: at the highest dose activity change, negative = inhibition, actives largely listed as inhibitors. 0.21% of 410,000 active. AID 624170
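hKGA; 45 mM KH2PO4 pH 8.2 + 0.02% Tween-20; cpd via pin tool; 1 mM Gln soln; GluOx/HRP/Amplex Red; RT 30 min; fluor. t0 & final.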
TrxR1 inh: blocks rat thioredoxin reductase 1; O89049; recombinant rTrxR1, NADPH fluorescence consumption, selenite substrate; Potency, µM (highest dose often 114 µM), for inactives: at the top dose activity change, negative = inhibition, usual class: inhibitors; AID 588453; 1% of 390,000 active; further: nearly all actives have a fitted effect of over 65% in size
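Rat TrxR1 (90 nM in the dispensed reagent) was pre-reduced with 400 uM NADPH for 5 min at room temperature, then incubated with compound for 15 min. After 400 uM selenite was added, NADPH fluorescence (Ex 340/Em 450 nm) was followed for 8 min.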
VDR inhibitor: vitamin D3 receptor (human) inhibition; 0.93% of 400,000 active; Potency, µM, for the others: max response, negative = inhibition, most hits filed as inhibitors; AID 504847; P11473; VDR-SRC2-3 peptide fluorescence polarization, 2 h
Target sequence (P11473 whole entry, looked up): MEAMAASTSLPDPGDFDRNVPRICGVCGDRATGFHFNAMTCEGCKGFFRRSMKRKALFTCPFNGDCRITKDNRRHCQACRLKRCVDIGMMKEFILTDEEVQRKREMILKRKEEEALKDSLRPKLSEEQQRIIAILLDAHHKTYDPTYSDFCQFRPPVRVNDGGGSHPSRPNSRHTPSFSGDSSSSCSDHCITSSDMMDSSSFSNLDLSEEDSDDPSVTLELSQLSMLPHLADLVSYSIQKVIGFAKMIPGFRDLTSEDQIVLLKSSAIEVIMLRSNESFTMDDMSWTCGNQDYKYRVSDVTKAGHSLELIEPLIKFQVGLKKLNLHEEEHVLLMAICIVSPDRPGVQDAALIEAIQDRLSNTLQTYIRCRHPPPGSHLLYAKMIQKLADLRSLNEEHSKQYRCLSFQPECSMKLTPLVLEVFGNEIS
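Fluorescence polarization assay measuring small-molecule disruption of VDR binding to the coregulator peptide SRC2-3. Compounds were pin-transferred (23 nl) into the reagent mix and incubated 2 h at room temperature before reading.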
TrxR1 substrate: is turned over as a substrate by rat TrxR1. O89049. purified TrxR1 substrate turnover, NADPH consumption readout. Potency, µM (series often up to 114 µM), without a hit: at the highest dose activity change, negative = substrate turnover. 0.01% of 390,000 active. AID 588456; further: nearly all actives have a fitted effect of over 50% in size
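Rat TrxR1, dispensed at 90 nM, was prereduced with 400 uM NADPH (final) for 5 min at ~22 deg C, then incubated with compound 15 min before 400 uM selenite. A first-read NADPH fluorescence drop versus no-compound background flagged substrates.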
KAT2A inh: blocks human GCN5L2 histone acetyltransferase | GCN5L2 HAT assay, ThioGlo1 CoA-SH fluorescence | Potency, µM (highest dose often 58.9 µM), for inactives: top-dose activity change, negative = inhibition, hits mostly inhibitors | 0.21% of 390,000 active | AID 504327
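Fluorescence readout, Ex340nm/Em540nm: ThioGlo1 (50uM final) reacts with free CoA thiol released as 20nM GCN5L2 acetylates H3(1-25) peptide (75uM) using acetyl-CoA (70uM). Compound and enzyme sat 15 min beforehand; 20 min room-temperature reaction.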
* = called active by the depositor; ? = inconclusive; . = not tested or not shown; ! = not confirmed by another sample; [ ] = dose if it differs, or a comment. Sampled rows, rich in hits. Any-hit rate of the full collection: about 3.8%. The call rests on the fitted dose curve; in most records, active means well fitted curve in the direction sought with a large enough effect; inconclusive means small, poorly fitted or top-dose-only effect, or another doubt; inactive means no such curve, though single readings can be large; an effect the other way counts as inactive or inconclusive. Unless noted, on the % scale 0 is the no-effect control and ±100 the full control effect; potency means the concentration at half of the fitted maximal effect.

SMILES	Sfp PPTase inh	GLS inh	TrxR1 inh	VDR inhibitor	TrxR1 substrate	KAT2A inh
CC1(C)CN=C(Nc2nc3ccccc3s2)S1	12%	5%	4%[57.1 µM]	-8%	2%[57.1 µM]	0%
Cc1ccc(-n2c(-c3nn(C)c(C)c3Cl)n[nH]c2=S)cc1	56µM*	-7%	40µM*	4%	-11%	0%
CCn1cc(C=C2C(=O)NC(=O)NC2=O)c2ccccc21	-9%	-12%	1%	5%	-3%	-12%
CN(N)N=Nc1nc2c([nH]1)c(=O)n(C)c(=O)n2C	18µM*	?	40%[57.1 µM]	-17%	14%[57.1 µM]	-3%
ClCCN(CCCl)c1ccc(C=NNc2ncccn2)cc1	.	11%	-22%	-8%	-12%	.
Brc1c(Br)c(Br)c2n[nH]nc2c1Br	17%	.	15%[57.1 µM]	45µM*	14%[57.1 µM]	28µM*
Cc1cccc(OCCn2c(=O)oc3ccc(C)cc32)c1	-18%	7%	10%	6%	-10%	?
COc1ccc(C[C@H]2c3cc(OC)c(OC)cc3CCN2C)cc1OC	13%	.	.	0%	.	8.9µM*
CC(Cc1ccccc1)N(C)CC1C(=O)C2CCC1C2 (configuration not stated)	.	3%	-52%[57.1 µM]	6%	-6%[11.4 µM]	.
Cc1ccc(N2C(=O)NC(=O)/C(=C\c3cc(C)n(-c4sc5c(c4C#N)CCCC5)c3C)C2=O)cc1	40µM*	?	-23%	45µM*	-1%	24%
COc1ccc(Cn2c(N)c(C(=O)NCc3ccco3)c3nc4ccccc4nc32)cc1	45µM*	6%	-26%	-12%	37%	-12%
O=C1C=CC(=O)c2c(O)cccc21	-23%	.	.	40µM*	.	0.63µM*
COc1c(C=C2C(=O)NC(=O)NC2=O)c(CCN(C)C(=O)c2ccccc2)cc2c1OCO2	-7%	5%	18µM*	?	-1%	0%
O=C(Nc1ccccc1)c1cc([N+](=O)[O-])ccc1N1CCNCC1	-2%	-6%	?	-11%	-6%	-2%
CCOC(=O)[C@]12Cc3c(cc(OC)c(OC)c3OC)[C@H]1N(C(C)C)C(=O)c1ccccc12	.	-25%	.	.	.	.
O=S(=O)(c1ccc(F)cc1)N1CCCC1c1cccnc1 (configuration not stated)	0%	-2%	27%	5%	2%	0%
Cn1ccnc1P(=S)(c1nccn1C)N1CCOCC1	?	-13%	-5%[57.1 µM]	?	7%[57.1 µM]	-5%
CC(=O)OC1CC2C(C)(C)C(O)C=C[C@@]2(C)C2CC[C@]3(C)C(=CC(=O)OC3c3ccoc3)[C@]12C (some centres not stated)	-6%	.	.	25µM*	.	-16%
C/C(O)=C1\C(=O)[C@@H]2[C@H]3c4c[nH]c5cccc(c45)C[C@H]3C(C)(C)N2C1=O	56µM*	.	.	?	.	-4%
Cc1cc(C(=O)N2CCC3(CC2)OCCO3)no1	5%	9%	21%	1%	2%	-4%
O=c1cccc2n1CC1CNCC2C1 (configuration not stated)	8%	1%	-5%	0%	2%	2%
NC(N)=N/N=C/c1cn(-c2ccccc2)nc1-c1cccs1	79µM*	10%	3%	8%	-1%	-19%
CN1C(=O)C(=Cc2c(OCc3cnc(Cl)s3)ccc3ccccc23)C(=O)N(C)C1=O	?	-3%	?	?	-2%	-15%

From PubChem
